# Laboratory results as given in PubChem BioAssay.
# Several values for one entry are separate records, joined by “and”; a condition that tells them apart may be missing. Identical values can stand only once. Inconclusive results are not listed. Activity calls are given as the source filed them. Unless noted, no stated cut-off is given here; in the data, active means inhibition above about 80%; inactive means the rest.
# Tests used:
# [1] = P. berghei load reduction in hepatocytes – cell-based, HepG2, luciferase luminescence, HepG2 viability, primary screen (AID 624349; in the data active means parasite load remaining mostly below about 12%, no sharp cut-off; inactive means mostly above about 10%;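 further: 100% = mean of DMSO negative control wells on the same plate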); conditions: P. berghei liver stage in HepG2, luciferase luminescence, concentration not given here; parasite load remaining: stronger effect = lower value; viability: measured here: HepG2 viability without parasites
# [2] = test system: Aerobactin synthetase IucA (Klebsiella pneumoniae); test: inhibition of K. pneumoniae IucA enzyme – biochemical, Tocris library, absorbance (AID 1345561; call rule not given here;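 further: 100% = enzyme without compound and 0% = no enzyme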); conditions: purified IucA enzyme assay, absorbance (OD) read-out; stronger effect = lower value;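 tested at 8 µM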
# [3] = compounds altering HSF1 focus formation in cells – imaging, Selleck Cancer Library (AID 1347162; in the data active means plate-normalised HSF1 focus index below about 0.46); conditions: human cells, HSF1 nuclear foci imaging, at 10 µM; SSMD: measured here: HSF1 foci SSMD mean; cell count: measured here: cell number; plate-normalised HSF1 focus index: stronger effect = lower value
# [4] = growth inhibition, single agents and combos, LFS_MB_1R, cell-based, cisplatin or BGB combos, synergistic combos for chromothripsis tumors (AID 1671452); conditions: LFS_MB_1R medulloblastoma cells, stronger effect = higher value;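 further: cells exposed for 96 hours before readout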
# [5] = growth inhibition, single agents and combos, CRL2098, cell-based, BGB or cisplatin IC20 combos, synergistic combos for chromothripsis tumors (AID 1671454); conditions: CRL2098 osteosarcoma cells, drug combinations, stronger effect = higher value;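 further: cells exposed for 96 h before readout; 0% = vehicle DMSO and 100% = killing by high DMSO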
# [6] = growth inhibition, single agents and combos, HD-MB03, cell-based, BGB or cisplatin IC20 combos, synergistic combos for chromothripsis tumors (AID 1671455; in the data active means inhibition above about 83%;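 further: 0% = vehicle DMSO and 100% = high DMSO as cytotoxic control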); conditions: HD-MB03 medulloblastoma cells, stronger effect = higher value
# [7] = growth inhibition, single agents and combos, UWB1.289, cell-based, BGB or cisplatin combos, synergistic combos for chromothripsis tumors (AID 1671456); conditions: UWB1.289 ovarian carcinoma cells, stronger effect = higher value;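 further: cells exposed to compound for four days; 0% = vehicle DMSO and 100% = killing by high DMSO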
# [8] = growth inhibition, single agents and combos, LFS_MB_2R, cell-based, cisplatin combos, synergistic combos for chromothripsis tumors (AID 1671457); conditions: LFS_MB_2R medulloblastoma cells, stronger effect = higher value;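 further: cells exposed to compound for four days before readout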
# [9] = UWB1.289_BRCA1 ovarian cancer growth, cell-based, BGB or cisplatin combinations (AID 1671459); conditions: UWB1.289 BRCA1 ovarian carcinoma, drug combinations, stronger effect = higher value
# [10] = drug combination toxicity in non-malignant astrocytes – cell-based, BGB or cisplatin IC20 combos, cytotoxicity control for chromothriptic childhood tumor combination screen (AID 1671460); conditions: Human astrocytes, viability inhibition, drug combinations, at 0.5 µM, stronger effect = higher value;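 further: cells exposed to compounds for 96 hours before viability readout; 0% = vehicle and 100% = killing control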
# [11] = test system: Neuropilin-2 / VEGF-C interaction (human); test: small molecules blocking Neuropilin-2/VEGF-C interaction – biochemical, microplate binding format, z-score (AID 743281; call rule not given here); conditions: microplate NRP2/VEGF-C binding assay; stronger effect = lower value
# [12] = viability loss in pontine glioma line – cell-based, SU-DIPG-IV, MIPE4.0, CellTiter-Glo, qHTS, dose response (AID 1347063; cut-off not given, nearly all actives have AC50 up to about 30 µM;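 further: compound exposure lasted 48 hours before the viability readout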); conditions: CellTiter-Glo ATP luminescence
# [13] = measured here: combination with BGB IC40, at 0.05 µM
# [14] = measured here: combination with cisplatin, at 0.5 µM
# [15] = measured here: combination with cisplatin, at 5 µM
# [16] = measured here: combination with BGB at IC20, at 0.5 µM
# [17] = measured here: combination with cisplatin at IC20, at 0.5 µM
# [18] = measured here: combo with BGB at IC20, at 0.5 µM
# [19] = measured here: combo with cisplatin at IC20, at 0.5 µM
# [20] = measured here: inhibition with BGB combination, at 0.05 µM
# [21] = measured here: inhibition with cisplatin combination, at 0.05 µM
# [22] = BGB combination, concentration series, at 5 µM
# [23] = cisplatin combination, concentration series, at 5 µM
# [24] = measured here: combo with BGB IC20
# [25] = measured here: combo with cisplatin IC20
compound,measurement,setting,value
O=C(O)CCCc1ccccc1,parasite load remaining,[1],61.6% (inactive) and 72.5% (inactive)
same,viability,[1],96.6% and 102%
same,remaining activity,[2],106% (inactive)
same,SSMD,[3],2.46
same,cell count,[3],7000
same,plate-normalised HSF1 focus index,[3],1.14 (inactive)
same,inhibition,[4]; at 0.5 µM,-18.6% (inactive)
same,inhibition,[4]; [13],-25.4%
same,inhibition,[4]; [14],-26.8%
same,inhibition,[4]; [15],-16.2%
same,inhibition,[5]; at 0.5 µM,-56.1% (inactive)
same,inhibition,[5]; [16],-54.3%
same,inhibition,[5]; [17],-68.3%
same,inhibition,[6]; at 0.5 µM,-7.96% (inactive)
same,inhibition,[6]; [18],-7.07%
same,inhibition,[6]; [19],-7.42%
same,inhibition,[7]; at 0.5 µM,-4.79% (inactive)
same,inhibition,[7]; [20],-17.3%
same,inhibition,[7]; [21],-13.9%
same,inhibition,[8]; at 0.5 µM,-17.8% (inactive)
same,inhibition,[8]; [14],-17.8%
same,inhibition,[8]; [15],-56.2%
same,inhibition,[9]; [22],3.17%
same,inhibition,[9]; at 0.5 µM,-1.28% (inactive)
same,inhibition,[9]; [23],25.2%
same,inhibition,[10],2.17% (inactive)
same,inhibition,[10]; [24],-14.8%
same,inhibition,[10]; [25],-0.734%
CCCc1nc2c(C)cc(-c3nc4ccccc4n3C)cc2n1Cc1ccc(-c2ccccc2C(=O)O)cc1,z-score,[11],-0.492 (inactive)
same,outcome,[12],inactive
CC1COc2c(N3CCN(C)CC3)c(F)cc3c(=O)c(C(=O)O)cn1c23 (configuration not stated),inhibition,[4]; at 0.5 µM,-39.4% (inactive) and -8.3% (inactive) and 2.79% (inactive)
same,inhibition,[4]; [13],-24.5% and -34% and -2.54%
same,inhibition,[4]; [14],-78.8% and -30% and 23.8%
same,inhibition,[4]; [15],-87.1% and 21.5% and -3.71%
same,inhibition,[5]; at 0.5 µM,-97.4% (inactive) and -9.66% (inactive) and -3.54% (inactive)
same,inhibition,[5]; [16],-84.4% and -20.4% and 15.5%
same,inhibition,[5]; [17],-95.4% and 17.6% and 11.9%
same,inhibition,[6]; at 0.5 µM,-17.7% (inactive) and 0.8% (inactive) and 1.26% (inactive)
same,inhibition,[6]; [18],-22% and -1.41% and -0.426%
same,inhibition,[6]; [19],-27.3% and 2.8% and -2.37%
same,inhibition,[7]; at 0.5 µM,-7.78% (inactive) and 3.9% (inactive) and 3.09% (inactive)
same,inhibition,[7]; [20],-28.7% and 4.48% and 2.71%
same,inhibition,[7]; [21],-3.9% and 3.6% and -0.825%
same,inhibition,[8]; at 0.5 µM,-19.3% (inactive) and 6.15% (inactive) and -0.77% (inactive)
same,inhibition,[8]; [14],-23.3% and -0.024% and 7.26%
same,inhibition,[8]; [15],-88.9% and 5.83% and 8.15%
same,inhibition,[9]; [22],-49.7% and -1.75% and -2.9%
same,inhibition,[9]; at 0.5 µM,-9.08% (inactive) and -0.86% (inactive) and 1.25% (inactive)
same,inhibition,[9]; [23],-6.84% and 7.33% and -3.71%
same,inhibition,[10],-0.29% (inactive) and 4.48% (inactive) and 7.23% (inactive)
same,inhibition,[10]; [24],12.7% and 6.41% and 15%
same,inhibition,[10]; [25],-18.7% and -2.95% and 15.1%
